From PubChem
Only some compounds are listed: those with a hit (about 27% of all), similar ones and a draw of the others.
Cav3 T inh – human Cav3.2 channel inhibition, primary screen; Cav3.2-expressing cells, Fluo-4 calcium fluorescence FDSS; active compounds read low; B-score at 10 µM; 100,000 compounds, 4% hits; O95180;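 active = single-dose well whose peak fluorescence ratio is a statistical outlier from its plate by either plate-standardised score or position-corrected B-score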
CYP2C9 act – increases human cytochrome P450 2C9 activity; P11712; recombinant CYP2C9, luciferin-H conversion, luminescence; active compounds read high; factor 1 = untreated enzyme, 0 = blocked; activation factor at 5 µM; 96,000 compounds, 1.4% hits; AID 1024;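 active = activation factor of 2 or more for CYP2C9 at a 5 µM dose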
CYP2C19 inh – inhibitors of human CYP2C19. P33261. CYP2C19 Supersomes, luciferin-H EGE luminescence, 30 min. inhibition, % at 5 µM. 96,000 compounds, 21% hits. AID 778;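 active = CYP2C19 inhibition above a set limit at 5 µM in the primary screen, cut at about 50% in these data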
CYP2C9 inhib – human CYP2C9 inhibition; inhibition, % at 5 µM; CYP2C9 Supersomes, luciferin-H conversion, luminescence; AID 777; 96,000 compounds, 20% hits;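 active = blocking of liver enzyme CYP2C9 beyond about 50% at 5 µM, limit read from the data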
CYP2C19 activ – activators of human cytochrome P450 2C19; P33261; recombinant CYP2C19, luciferin-H EGE luminescence; active compounds read high; 0 = fully inhibited enzyme, 1 = untreated enzyme; activation factor at 5 µM; 96,000 tested, under 10 active; AID 1025;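 active = activation factor of at least 2 at 5 µM in the primary screen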
Hits are given with their value; – = inactive; · = no result given.

SMILES	Cav3 T inh	CYP2C9 act	CYP2C19 inh	CYP2C9 inhib	CYP2C19 activ
CN(CCNC(=O)Cn1c(=O)sc2ccccc21)Cc1ccccc1	–	–	–	–	–
Cc1ccc(C)c(N2CCN(C(=O)Cc3cn(C)c4ccccc34)CC2)c1	-5.4	–	–	–	–
Cc1ccc(SCCNC(=O)/C=C/c2ccccc2Cl)cc1	-2.85	–	–	–	–
CCSc1nnc(NC(=O)COc2ccc3ccccc3c2)s1	–	–	60	68	–
CCCS(=O)(=O)c1c(S(=O)(=O)CCC)c2c(N)cccn2c1C(=O)c1ccc(Br)cc1	–	·	·	·	·
CC(=O)[C@@H]1[C@@H]2C(=O)N(Cc3ccccc3)C(=O)[C@@H]2C2c3ccccc3C=CN21 (some centres undefined)	–	–	–	–	–
CCN(CC)c1ccc2cc(C(=O)Nc3ccccn3)c(=O)oc2c1	–	–	–	56.7	–
CCCn1c(=O)c(Cc2ccccc2)c(O)c2ccccc21	·	–	–	–	–
COc1ccccc1OCCCOc1ccc([N+](=O)[O-])cc1Cl	–	–	–	–	–
Cc1onc(-c2ccccc2Cl)c1C(=O)N1CCc2ccccc2C1	–	–	54.2	–	–
COC(=O)CC1SC(=O)NC1=Nc1ccccc1 (centres undefined)	–	–	–	–	–
Cc1onc(-c2ccccc2Cl)c1C(=O)N1CC(C)OC(C)C1 (centres undefined)	–	–	–	–	–
Nc1c(C(=O)c2ccccc2)sc2snc(SCC(=O)c3ccccc3)c12	–	–	–	83	–
CSc1cc(/C=N/O)c(SC)s1	–	–	66	–	–
COc1cc2c(cc1OC)-c1nnc(-c3cccs3)n1C(C)(C)C2	–	·	·	·	·
COc1ccc(CN(Cc2cc3cc(C)ccc3[nH]c2=O)C(=O)N(C)C)cc1	–	–	–	–	–
CCOc1ccc(NC(=O)CCCOc2cc(=O)n(C)c3ccccc23)cc1	–	–	–	71	–
COc1ccccc1CNc1nc2nc3c(c(=O)n2[nH]1)CCC3	–	–	–	75.5	–
CNC(=O)CSc1nc2nc(C)cc(C)n2n1	–	–	–	–	–
CC(=O)OC(C(=O)NC1CCCCC1)c1ccc(Cl)cc1 (centres undefined)	–	–	–	–	–
COc1cc(OC)c(C(=O)Nc2ccc(S(=O)(=O)Nc3ncccn3)cc2)cc1OC	–	–	–	–	–
COc1ccc(CCNC(=O)CSc2ccc(-c3ccccc3)nn2)cc1OC	–	–	71	–	–
CCC(C)(C)n1nnnc1C(C(C)C)N1CCC(C(N)=O)CC1 (centres undefined)	–	–	–	–	–
Cc1ccc(CN(c2ccc(C(=O)Nc3ccc4c(c3)OCO4)cc2)S(C)(=O)=O)cc1	–	–	–	–	–
COc1ccc2c(c1)CCc1c(C(=O)N3CCCCCC3)noc1-2	–	–	–	–	–
SMILES	Cav3 T inh	CYP2C9 act	CYP2C19 inh	CYP2C9 inhib	CYP2C19 activ
Cc1cc(C)nc(SCc2nnc(SCC(=O)Nc3nc(-c4ccccc4)cs3)n2C)n1	–	·	·	·	·
O=C(Nc1c(Cl)cc(Cl)cc1-c1nc2ccccc2s1)c1ccc(Br)o1	–	–	–	55	–
Cc1nnc(NC(=O)CSc2ncnc3c2cnn3-c2ccccc2C)s1	–	–	–	–	–
O=C(Nc1cccc(-c2csc(-c3ccccc3)n2)c1)c1cccs1	–	–	51	91	–
COCCNC(=O)CN1CCN(Cc2cccc(Cl)c2)C1=O	–	–	–	–	–
COCCn1c(=N)c(C(=O)NCc2ccco2)cc2c(=O)n3ccccc3nc21	–	–	–	–	–
COc1nc(OC)nc(N2CCC(NC(=O)C(Cc3ccc(C(C)C)cc3)NC(C)=O)CC2)n1 (centres undefined)	–	–	–	57	–
CCNC(=O)CC1SC(=Nc2cccc(Cl)c2C)N(C)C1=O (centres undefined)	–	·	·	·	·
Cc1ccccc1NC(=O)NCCc1nc2ccccc2[nH]1	–	–	60	–	–
CCOC(=O)C(C)n1ncn2cccc2c1=O (centres undefined)	–	–	–	–	–
O=C(c1ccc(CS(=O)(=O)c2c(Cl)cccc2Cl)o1)N1CCN(c2ccccn2)CC1	–	–	92.8	–	–
CCCc1cc(=O)[nH]c(SCC(=O)N2CCN(c3ccc(F)cc3)CC2)n1	–	–	–	–	–
COC(=O)c1ccc[n+](CCc2c[nH]c3ccccc23)c1	–	·	·	·	·
CCSc1nnc(NC(=O)CSc2nnc(-c3c[nH]c4ccccc34)n2C)s1	–	–	–	75.5	–
Cc1ccc(C)c(N(C(=O)Cc2cccs2)C(C(=O)NC2CCCC2)c2ccc(C)o2)c1 (centres undefined)	–	–	–	73	–
COc1ccccc1NC(=O)c1nn(-c2ccc(F)c(F)c2)ccc1=O	–	–	–	–	–
O=C(NCCCn1ccnc1)c1cc2nc(-c3ccc(Br)cc3)cc(C(F)(F)F)n2n1	–	·	·	·	·
Cc1ccc(OC(=O)c2cccc(C(=O)Oc3ccc(C)cc3)n2)cc1	–	–	–	–	–
O=C(Nc1ncnc2c1ncn2C1OC(COC(=O)c2ccccc2)C(F)C1O)c1ccccc1 (centres undefined)	–	–	80	86	–
CCOC(=O)c1ccc(NCc2nc3ccccc3[nH]2)cc1	–	–	–	65.3	–
O=C(Nc1nccc(-c2cccs2)n1)c1ccccc1Cl	–	–	–	–	–
O=C(NNC1=NCCC1)c1ccc(Br)cc1	–	–	–	–	–
COc1cc(C(O)P(=O)(OC(C)C)c2ccc(N(C)C)cc2)cc(OC)c1OC (centres undefined)	–	–	–	–	–
CCc1ccc(N2CC(C(=O)Nc3nnc(CC)s3)CC2=O)cc1 (centres undefined)	–	–	–	–	–
O=c1ccc2cc(S(=O)(=O)N3CCN(c4cc(Cl)ccc4Cl)CC3)ccc2o1	–	–	74	88	–
SMILES	Cav3 T inh	CYP2C9 act	CYP2C19 inh	CYP2C9 inhib	CYP2C19 activ
CC(C)OCCCN1CN(S(=O)(=O)c2ccccc2)c2nc3ccccc3nc21	–	–	85.2	97.5	–
COc1ccc(O)c(-c2cc(-c3cccc(Br)c3)n[nH]2)c1	·	–	–	61	–
CCc1cc(C(=O)Nc2ccccc2)cs1	–	–	76	–	–
C/C(Cl)=C/CSc1nnc2n(N)c(=O)c3ccccc3n12	–	–	–	–	–
C/C=C/c1ccc(OCCCCn2cncn2)c(OC)c1	–	–	75	–	–
COC(=O)c1ccc(NC(=S)Nc2ccccc2)cc1	–	–	52	–	–
CCOC(=O)C1=C(C)C(c2ccccc2O)NC(=O)N1 (centres undefined)	–	–	–	–	–
C/C(Cl)=C/CSc1nn2c(=O)c3ccccc3nc2s1	–	–	74.4	81.9	–
COC(=O)COc1cccc2c(=O)n(CC(=O)NCCc3ccccc3)ccc12	–	·	·	·	·
c1ccc(C(c2nnnn2C2CCCC2)N2CCN(c3nc4ccccc4s3)CC2)cc1 (centres undefined)	-8.2	·	·	·	·
O=C(COc1ncnc2ccc(Br)cc12)N1CCOCC1	–	–	–	–	–
